FMDV antiviral = blocks foot and mouth disease virus; FMDV antiviral cell-based qHTS; Potency, µM (doses to about 57.9 µM), for inactives: at the highest dose activity change, negative = inhibition, usual class: inhibitors; 1.2% of 410,000 active; AID 1159524; calls by dose curve; tested in HEK293T cells; note: read-out not given here; potency is the fitted concentration of half-maximal effect; % is set by controls: 0 for no effect and ±100 for the full control effect; nearly all actives have a fitted effect of over 45% in size
HCMV antiviral = human cytomegalovirus inhibition | HFF cells, HCMV-luciferase reporter, 72 h; hits give low values | activity change, negative = inhibition, % at 57.5 µM | 4.5% of 410,000 active; in the data active = activity change below about -60%; inconclusive = no clear call, values can overlap the other calls; inactive = above about -39%; note: % is set by controls: 0 for no effect and ±100 for the full control effect
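Two-dose cell screen: HFF monolayers treated with compounds and infected with luciferase-expressing HCMV at 1 PFU/cell, 72 h at 37C, then lysed for luciferase measurement.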
HCV inhibitor = blocks hepatitis C virus. Huh7.5.1 HCVcc-Cre infection, luciferase reporter, 44 h. Potency, µM (doses to about 41.8 µM), for inactives: top-dose activity change, negative = inhibition, hits mostly inhibitors. 3.4% of 340,000 active; active = well fitted inhibition curve with a large enough effect; inconclusive = small, poorly fitted or top-dose-only effect, or another doubt; inactive = no such curve, though single readings can be large or run the other way; note: potency is the fitted concentration of half-maximal effect; % is set by controls: 0 for no effect and ±100 for the full control effect
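Compounds are dispensed onto cells plated 4 h earlier at 1,000 per well, with HCVcc-Cre virus (about 0.5 moi) added next. Following 44 h of culture, luminescent signal is measured for 15 sec after 15 min with substrate at room temperature.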
MARV entry inh = inhibitors of Marburg virus binding or cell entry | 1.8% of 300,000 active | Potency, µM (doses to about 37.8 µM), for the others: top-dose activity change, negative = inhibition, actives largely listed as inhibitors | AID 540276 | Marburg virus pseudotyped entry inhibition, cell reporter; calls by dose curve; tested in HEK293 cells; note: potency is the fitted concentration of half-maximal effect; % is set by controls: 0 for no effect and ±100 for the full control effect
SARS PLP yeast = inhibitors of SARS-CoV papain-like protease in yeast; AID 485353; 0.19% of 330,000 active; S. cerevisiae expressing SARS-CoV PLpro, growth rescue; Potency, µM (doses to about 32.9 µM), inactives show at the top dose activity, positive = growth rescue, hits mostly activators; calls by dose curve; note: potency is the fitted concentration of half-maximal effect; 0% is about no effect; nearly all actives have a fitted effect of over 55% in size
LASV entry inh = Lassa virus entry inhibition; Potency, µM (highest dose often 37.9 µM), inactives show at the top dose activity change, negative = inhibition, most hits filed as inhibitors; AID 540256; Lassa virus pseudotype entry inhibition, cell reporter; 1.2% of 300,000 active; calls by dose curve; tested in HEK293 cells; note: potency is the fitted concentration of half-maximal effect; % is set by controls: 0 for no effect and ±100 for the full control effect; nearly all actives have a fitted effect of over 50% in size
Numbers without * were called inactive; ? = inconclusive; nt = not tested or not shown; ! = not active in a repeat; [ ] = dose if it differs, or a comment. Compounds with a hit are over-represented: about 8% of the library has one in this group of screens.

SMILES	FMDV antiviral	HCMV antiviral	HCV inhibitor	MARV entry inh	SARS PLP yeast	LASV entry inh
COC1=C(c2ccccc2)C(=O)c2ccccc2C1=O	?	-28	?	4%	-80%	-17%
Cn1ccc2cc(S(=O)(=O)N3CCC(C(=O)NCCc4ccccc4)CC3)ccc21	-13%	9	nt	nt	nt	-2%[46.1 µM]
CN=c1scc(C)n1/N=C/c1ccc(O)c(O)c1O	-24%	-5	-17%	?	-11%	1%
CCOC(=O)/C(=C\c1cccc(O)c1)c1nc2sc(C)c(C)c2c(=O)[nH]1	11µM*	-99*	1%	?	17%	?
CCN(CC)c1ccc(C=C2C(=O)N(C)C(=S)N(C)C2=O)o1	-3%	1	3%	?	-6%	-5%
Clc1ccc(SCc2cc(N3CCOCC3)nc(-c3ccccn3)n2)cc1	-26%	-92*	8.9µM*	?	0%	?
Cc1nc(SCC(=O)Nc2ccc(F)cc2)c(C#N)c(C)c1CC(=O)c1ccc(Br)cc1	-16%	-14	13%	?	14%	11µM*
CCOC(=O)N1CCN(c2nc(-c3ccc(OC)cc3)no2)CC1	3%	?	13µM*	9%	2%	-6%
CC(=O)C1(O)CCC2C3CC(C)C4=CC(=O)CCC4(C)C3CCC21C (stereo not given)	nt	-16	nt	nt	nt	nt
Cc1ccccc1C(=O)N1CCN(c2ccc(NC(=O)c3cccnc3)cc2)CC1	?	-10	1%	5%	-3%	?
O=[N+]([O-])c1ccc(NC(=S)NCCc2ccccc2)cc1	36%	-96*	?	?	-81%	?
Cc1ccccc1NC(=S)N(C)Cc1cn(C)c2ccccc12	7%	-70*	1%	7%	-3%	-2%
CN(CC(=O)Nc1cc(S(=O)(=O)N2CCCC2)ccc1Cl)Cc1ccc2c(c1)OCO2	-20%	?	6.3µM*	nt	-10%	nt
CCn1c(NN=O)nc2ccccc21	-12%	-103*	6.3µM*	?	0%	?
O=C1c2ccccc2C(=O)c2[nH]c(=O)[nH]c21	-5%	-99*	6.3µM*	?	-2%	10µM*
CCCn1c(=O)[nH]c2nc(-c3ccc(S(=O)(=O)O)cc3)[nH]c2c1=O	0%	nt	nt	nt	nt	nt
CCOC(=O)c1c(C)sc(-c2c(-c3ccc(OC)c(F)c3)[nH]c3c2c(=O)[nH]c(=O)n3C)c1O	-20%	2	nt	4%[46.1 µM]	nt	7%[46.1 µM]
Cc1ccc(C)n1C1C(=O)N(Cc2ccc(C(F)(F)F)cc2)c2ccc(F)cc21 (stereo not given)	nt	0	nt	nt	nt	nt
COc1ccc(-n2c(C)c(C(C)=O)c3cc(OC(C)=O)ccc32)cc1	-14%	-80*	?	nt	6%	nt
Cc1cc(C(=O)C(=O)Nc2nnc(C(C)C)s2)c(C)n1-c1ccccc1	?	-87*	nt	-13%[46.1 µM]	nt	-8%[46.1 µM]
CCc1ccc(CNC(=O)c2ccc(Cn3c(=O)c4cccn4c4cccnc43)cc2)cc1	-23%	2	nt	nt	nt	5%[46.1 µM]
CCOC(=O)c1ccc(N2C(=O)c3n[nH]c(-c4ccco4)c3C2c2cccc(F)c2)cc1 (stereo not given)	?	-98*	nt	?	nt	?
O=c1cc(-c2ccc(O)cc2)oc2ccc(O)cc12	27%	84	32µM*	-17%[46.1 µM]	-2%	?
CCOC(=O)c1ccc(NS(=O)(=O)c2ccc3c(c2)n(C)c(=O)n3C)cc1	-9%	-67*!	-30%	?	1%	-3%[46.1 µM]
Cc1ccc(CSc2ccc3nnc(-c4ccccn4)n3n2)cc1	?	0	10%	-9%	14%	-18%
SMILES	FMDV antiviral	HCMV antiviral	HCV inhibitor	MARV entry inh	SARS PLP yeast	LASV entry inh
Cc1ccc(N2C(=O)C3CCC(C)(C2=O)C3(C)C)cc1 (stereo not given)	5%	22	-2%	-9%	0%	-17%
Cn1c(=O)oc2cc(S(=O)(=O)N3CCC(C(=O)N4CCN(c5ccc(F)cc5)CC4)CC3)ccc21	-28%	-61*	14%	nt	-3%	nt
CCc1nnc(NC(=O)c2cccc(C(=O)Nc3nnc(CC)s3)n2)s1	?	-92*	1.1µM*	?	-31%	?
Cc1nn(-c2ccccc2)c(N2CCCC2)c1/C=N/NC(=O)c1ccccc1O	0%	-19	?	?	-4%	?
CN(C)c1ncc2nc(-c3cccs3)c(=O)n(C[C@H]3CCCO3)c2n1	22%	nt	nt	nt	nt	nt
Cc1ccc(Nc2nc(-c3sc(C)nc3C)cs2)cc1	9%	?	5.6µM*	nt	-21%	nt
CC(C)(C)OC(=O)N1CCC(c2c(C(=O)N3CCN(C4CCCCC4)CC3)cnn2-c2ccc(F)cc2)CC1	-9%	-26	0%	28%[46.1 µM]	21%	?
Cc1cccc(C)c1OCC(=O)Nc1cccc(S(=O)(=O)N2CCCC2)c1	-12%	-24	8.9µM*	?	1%	?
CCCCn1c(O)c(C(CC)=NCc2cccnc2)c(=O)[nH]c1=O	-17%	-20	10%	-2%	4%	3%
O=C(N/N=C/c1ccccc1[N+](=O)[O-])c1ccc2c(c1)OCCO2	?	-28	?	2.5µM*	1%	1.4µM*
CCOC(=O)C1CCCN(C(=O)c2ccc3c(=O)n(Cc4ccccc4OC)c(=S)[nH]c3c2)C1 (stereo not given)	-9%	-94*	?	nt	26%	nt
COCCNC(=O)C(c1ccc(C)o1)N(C(=O)c1snc(C(N)=O)c1N)c1cc(C)cc(C)c1 (stereo not given)	nt	-78*	-10%	1%	4%	?
CCN(CC)CCCN(C(=O)c1ccc(F)cc1)c1nc(-c2ccc(OC)cc2)cs1	-11%	-23	?	?	3%	?
CC(=O)N1c2ccc(S(=O)(=O)NCC3CCC(C(=O)Nc4cccc(C)c4C)CC3)cc2CC1C (stereo not given)	?	13	nt	nt	nt	1%[46.1 µM]
COCCCNCCOCCSc1ccc(Cl)cc1	-7%	?	?	?	-16%	10%
COc1cccc(-n2c(=O)c3sc4ccccc4c3n(CC(=O)Nc3ccc(F)cc3F)c2=O)c1	1%	-70*	nt	9%[46.1 µM]	nt	0%[46.1 µM]
O=C(CC1N=C2c3ccccc3N=C(SCc3ccccc3Cl)N2C1=O)NCc1cccs1 (stereo not given)	-3%	7	nt	nt	nt	-8%[46.1 µM]
Cc1cccc(CN2C(=O)c3ccccc3Sc3ccc(C(=O)NCc4ccco4)cc32)c1	-7%	-73*	nt	nt	nt	?
COC(=O)c1cccc(NC(=O)c2ccc(S(=O)(=O)N(C)c3ccccc3OC)cc2)c1	35µM*	29	nt	nt	nt	nt
CS(=O)(=O)N1CCC(N2CCN(Cc3ccccc3)C(=O)C2=O)CC1	-4%	-3	nt	nt	nt	20%[46.1 µM]
O=C(c1coc(=O)c(Br)c1)N1CCCc2ccccc21	1%	-75*	-27%	14%	2%	-14%
CCC(=O)Nc1ccc(Cl)c(NC(=O)c2ccccc2OC)c1	3%	-62*	-7%	?	0%	5%[46.1 µM]
CCOC(=O)c1ccc(N2C(=O)c3n[nH]c(-c4ccco4)c3C2c2ccccc2OC)cc1 (stereo not given)	22µM*	-101*	nt	?	nt	?
Cn1ncc(Cl)c1C(=O)N1CCN(c2cccc(Cl)c2)CC1	-22%	9	?	?	-11%	?
